Compound activity from PubChem.
Sampled rows, rich in hits. Any-hit rate of the full collection: about 19%.
BCR signal inh: qHTS Assay to Find Inhibitors of Chronic Active B-Cell Receptor Signaling; ABC-DLBCL IkBa-CBG/CBR reporter, luminescence ratio, 4 h; Potency, µM (series often up to 46.1 µM), for the others: at the highest dose activity change, negative = inhibition, actives largely listed as inhibitors; 340,000 compounds, 0.05% hits; active = well fitted inhibition curve with a large enough effect in the signal ratio, with a control signal flat, not every such curve was filed as active; inconclusive = small, poorly fitted or top-dose-only effect, or effect the other way, or a change in a side signal; the % refers to the signal ratio;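 also: potency is read from the fitted curve at half-maximal effect; plate controls were basal doxycycline-induced cells for no effect and cells given 10 µM MG132 for full effect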
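TMD8 ABC-DLBCL cells carrying doxycycline-inducible green luciferase fused to IkappaBalpha plus unfused red luciferase were exposed to compounds (up to 46 uM) for 4 hrs at 37C. Activity came from the overlap-corrected green/red luminescence ratio.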
TDP1 cell CPT: qHTS for Inhibitors of human tyrosyl-DNA phosphodiesterase 1 (TDP1): qHTS in cells in presence of CPT | 420,000 compounds, 12% hits | Potency, µM (doses to about 46.2 µM), without a hit: top-dose activity change, negative = growth inhibition, hits mostly inhibitors | AID 686979, 2013 | chicken DT40 Tdp1-/-;hTDP1 cells + 20 nM CPT, ATP luminescence, 48 h; also: potency is read from the fitted curve at half-maximal effect; % is scaled to controls: 0 for no effect and ±100 for the full control effect; nearly all actives have a fitted effect of over 55% in size
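Chicken DT40 Tdp1-/- cells stably complemented with human TDP1 were seeded at 400 cells/well in medium containing 20 nM camptothecin, exposed to pin-transferred compounds, and grown at 37 °C for at least 48 hr. Viability was read as ATP luminescence.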
IL-1B inflam inh: qHTS for Inhibitors of Inflammasome Signaling: IL-1-beta AlphaLISA Primary Screen. THP-1 LPS/ATP IL-1B secretion, AlphaLISA, 16 h; stronger effect = lower value. activity change, % at 57.5 µM. 360,000 compounds, 4.7% hits. AID 743279, 2014; in the data active = activity change below about -50%; inconclusive = mostly about -30% to -49%; also: % is scaled to controls: 0 for no effect and ±100 for the full control effect
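Secreted IL-1B measured by AlphaLISA bead assay after 16 h compound exposure of THP-1 cells; compounds (final up to 57.5 uM) added 1 h before LPS (250 ng/mL) and ATP (1.25 mM) stimulation; lower signal means less secretion.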
MCF10A rereplic: A quantitative high throughput screen for small molecules that induce DNA re-replication in MCF 10a normal breast cells; MCF 10A DNA re-replication, Hoechst nuclear intensity, 48 h; Potency, µM (highest dose often 46.1 µM), inactives show top-dose activity, positive = re-replication, usual class: activators; 350,000 compounds, 2.9% hits; also: potency is read from the fitted curve at half-maximal effect; % of control where 0% means no effect; nearly all actives have a fitted effect of over 50% in size
SW480 rereplic: A quantitative high throughput screen for small molecules that induce DNA re-replication in SW480 colon adenocarcinoma cells. SW480 DNA re-replication, Hoechst DNA content imaging, 48 h. Potency, µM (highest dose often 46.1 µM), for inactives: at the highest dose re-replication activation, actives largely listed as activators. 340,000 compounds, 1.8% hits; also: potency is read from the fitted curve at half-maximal effect; % of control where 0% means no effect; nearly all actives have a fitted effect of over 55% in size
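250 cells/well; 23 nL cpd via pin tool; 48 hr, 37 C, 5% CO2; Hoechst 40 min; imager read of total nuclear intensity, ex 405/em 500-530 nm.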
TDP1 cell noCPT: qHTS for Inhibitors of human tyrosyl-DNA phosphodiesterase 1 (TDP1): qHTS in cells in absence of CPT; DT40 Tdp1-/- hTDP1 cells, no CPT, ATP luminescence, 48 h; Potency, µM (top dose mostly 46.2 µM), without a hit: at the highest dose activity change, negative = growth inhibition, usual class: inhibitors; 420,000 compounds, 15% hits; also: potency is read from the fitted curve at half-maximal effect; % is scaled to controls: 0 for no effect and ±100 for the full control effect; nearly all actives have a fitted effect of over 55% in size
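Stably hTDP1-transfected Tdp1-null chicken DT40 cells were treated with library compounds minus camptothecin and grown for at least 48 hr at 37 °C, after which cellular ATP was quantified by luminescence.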
Active calls of the source: *; i = inactive; ? = inconclusive; . = not tested or not shown; ! = a repeat was not active; [ ] = another dose, or the depositor's remark. Unless noted, calls follow the shape of the dose curve; as a rule, active = well fitted curve in the direction sought with a large enough effect; inconclusive = small, poorly fitted or top-dose-only effect, or another doubt; inactive = no such curve, though single readings can be large; an effect the other way counts as inactive or inconclusive.

SMILES | BCR signal inh | TDP1 cell CPT | IL-1B inflam inh | MCF10A rereplic | SW480 rereplic | TDP1 cell noCPT
C[C@@H]1CN([C@@H](C)CO)S(=O)(=O)c2ccc(Br)cc2O[C@H]1CN(C)C(=O)c1cccc(F)c1 | . | -5.9% | -15.0 | . | . | ?
CC1(C(=O)Nc2cccc(OC(F)(F)F)c2)Cc2c(-c3ccc(C(N)=O)cc3)ccnc2O1 (centres undefined) | . | ? | 82.6 | . | . | 16.4µM*
COc1ccc(N(CC(=O)NCCSCc2ccc(C)cc2)S(=O)(=O)c2ccccc2)cc1 | 1.9% | ? | i | ? | 3.0% | 7.31µM*
C#Cc1ccccc1OCCCN1CCC(C(O)(c2ccccc2)c2ccccc2)CC1 | . | 9.2µM* | 0.0 | . | . | 8.2µM*
Cc1ccc(CNC(=O)CNS(=O)(=O)c2cccs2)cc1 | . | -3.0% | . | . | . | -12.5%
Cc1ccc(S(=O)(=O)N2CCC(C(=O)Nc3ncccc3O)CC2)cc1 | -1.3% | 13.6% | 44.7 | 24.8% | 4.8% | 15.8%
Cc1ccccc1N=C(NO)c1nonc1N | -2.2% | 4.4% | 0.0 | -7.1% | 2.7% | -14.8%
CCOC(=O)c1ccc(NC(=O)CCc2nnc3ccc(N4CCCC4)nn23)cc1 | -3.9% | 25.9µM* | 1.9 | 8.3% | 27.1% | ?
O=C(/C=C/c1cccc([N+](=O)[O-])c1)OCC(=O)N1CCCCC1 | . | 11.7% | 10.6 | . | . | 5.3%
Cc1c(OC(C)C(=O)NCc2ccccn2)ccc2c3c(c(=O)oc12)CCC3 (centres undefined) | ? | ? | -13.4 | -0.8% | -10.1% | ?
CC(C)Oc1ccc(CNC(=S)Nc2ccccc2)cc1Cl | -2.7% | ? | 3.9 | -2.4% | -19.7% | ?
O=C(Nc1ncc([N+](=O)[O-])s1)c1ccc2c(c1)OCO2 | ? | ? | -12.5 | -2.8% | 8.1% | 18.4µM*
COc1ccc(-c2cn3c(n2)sc2cc(C(=O)NCCCN4CCN(C)CC4)ccc23)cc1 | . | 1.16µM* | . | . | . | 1.3µM*
CN1CCN(C(=O)C[C@H]2C[C@H]3c4cc(NC(=O)NC5CCCCC5)ccc4O[C@H]3[C@@H](CO)O2)CC1 | . | -3.3% | -14.2 | . | . | 9.8%
CC(C)OCc1cc(CN2CCN(c3cccc(C(F)(F)F)c3)CC2)c(O)c2ncccc12 | . | 4.61µM* | . | . | . | 4.61µM*
CC(C)NC(=O)c1ccc2c(c1)N(Cc1ccccc1)C(=O)C(C)(C)O2 | 0.4% | -10.2% | -52.1* | 11.5% | 2.1% | -21.2%
Cc1cc(Br)ccc1OCC(=O)NNC(=O)c1cnccn1 | 1.3% | ? | 5.7 | -9.3% | 0.0% | 20.6µM*
Cc1ccc(-c2cc3nc(-c4ccccc4)cc(N)n3n2)cc1 | ? | -14.9% | -4.1 | 0.4% | 0.9% | 6.2%
CCCCCCCCCCCCCCCCC(C(=O)O)C(O)(CC(=O)O)C(=O)O (centres undefined) | . | 17.2% | . | 29.9µM* | 0.1% | -9.4%
Cc1cccc2nc(-c3cccc(NC(=O)c4ccc(Cl)cc4)c3)cn12 | -10.1% | 20.6µM* | 5.1 | ? | -7.3% | ?
COc1ccc(C(=O)Nc2cccc(-c3cc4ccccc4oc3=O)c2)cc1[N+](=O)[O-] | ? | 1.0% | 3.2 | 1.7% | ? | ?
O=C(Nc1cccc(Cl)c1)c1ccc(=O)[nH]n1 | ? | 10.7% | 31.3 | -8.8% | -12.3% | -2.9%
COc1cc2[nH]c(=O)n(CCCC(=O)N3CC=C(c4ccccc4)CC3)c(=O)c2cc1OC | -0.2% | ? | ? | 1.4% | -0.9% | 20.6µM*
COc1ccc(S(=O)(=O)NCCc2c(C)nn(C)c2Oc2ccccc2)cc1 | -2.0% | ? | -1.9 | 7.7% | 10.2% | 23.1µM*
CCOC(=O)CCc1c(C)n[nH]c1C | 0.2% | -1.1% | 12.9 | -1.7% | -7.8% | -19.8%
SMILES | BCR signal inh | TDP1 cell CPT | IL-1B inflam inh | MCF10A rereplic | SW480 rereplic | TDP1 cell noCPT
COc1cc(CC(=O)OCC(=O)N(C)C2CCCCC2)cc(OC)c1OC | 2.8% | ? | 0.0 | -4.9% | -6.7% | 20.6µM*
CC1NC(=O)NC1CCCCC(=O)O (centres undefined) | 4.1% | ? | 7.4 | 9.2% | -6.2% | ?
COc1cc2ccccc2cc1C(=O)Nc1ccccc1N1CCCC1 | ? | ? | 6.1 | 13.5% | 3.3% | ?
C[C@@]12C(=O)Nc3cc(F)ccc3C(=O)N1[C@H]1c3cc(Br)ccc3OC[C@@H]1[C@@H]2c1ccccc1 | ? | ? | -28.1 | 7.31µM* | ? | ?
COc1cccc(Nc2ncc3nc(-c4cccs4)c(=O)n(CCC#N)c3n2)c1 | . | 1.9% | . | . | . | -0.9%
CCOc1ccc(NC(=O)c2oc3ccccc3c2NC(=O)c2ccc(OC)cc2OC)cc1 | . | 23.1µM* | . | . | . | 18.4µM*
CC1(C(=O)NS(=O)(=O)C2CC2)CCCN(C(=O)c2ccc3ccccc3c2)C1 (centres undefined) | . | 0.517µM* | 10.6 | . | . | 0.259µM*
Cc1cccc(C)c1NC(=O)CNC(=O)c1c(-c2ccccc2)noc1C | -5.1% | 10.7% | 12.1 | 0.7% | 14.1% | -0.5%
COCc1nc2ccccc2n1CCCOc1ccccc1 | 1.5% | 23.1µM* | 16.1 | 5.2% | 3.2% | 25.9µM*
CCOc1ccc2ccccc2c1/C=N/NC(=O)CNC(=O)c1ccccc1F | -7.6% | -17.6% | -29.5 | 22.7% | 7.1% | ?
CCOC(=O)/C=C/C(=O)Nc1nccs1 | ? | 7.31µM* | -85.9* | 18.4µM* | ? | 3.66µM*
CCCCN(C(=O)CC1CCCC1)c1c(N)n(Cc2ccccc2)c(=O)[nH]c1=O | . | -10.4% | 0.0 | . | . | -15.2%
Cc1sc2nc(SCC(=O)NCc3ccco3)n(CCc3ccccc3)c(=O)c2c1C | ? | ? | -5.5 | ? | 7.6% | ?
Cc1ncc(CN2CCCC(C(=O)Nc3ccc(-c4cccc(F)c4)cc3)C2)n1C (centres undefined) | ? | 23.1µM* | ? | 23.1µM* | ? | ?
Cc1noc(C)c1COc1ccccc1C(=O)N1CCN(S(=O)(=O)c2cccc(Cl)c2)CC1 | 1.6% | -14.1% | -3.5 | 7.8% | -3.1% | -16.9%
CCCS(=O)(=O)N1CC(=O)N(c2cc(C)cc(C)c2)C(C)(C(=O)NC2CCCCCC2)C1 (centres undefined) | . | -11.5% | . | . | . | -17.1%
CCOC(=O)/C(=C\C=C1/Sc2ccccc2N1CC)C(C)=O | 3.4% | ? | ? | 7.7% | 0.3% | 11.6µM*
